Assay outcomes deposited in PubChem BioAssay by National Center for Advancing Translational Sciences (NCATS).
Hits are enriched below; roughly 19% of the tested compounds scored in any of these assays.
DT40 TDP1 CPT = growth inhibition of DT40 Tdp1-/-;hTDP1 cells with camptothecin (screen for TDP1 inhibitors). 420,000 tested, 12% active. Potency, µM (highest dose often 46.2 µM), inactives show at the highest dose activity change, negative = growth inhibition, hits mostly inhibitors. AID 686979. chicken DT40 Tdp1-/-;hTDP1 cells + 20 nM CPT, ATP luminescence, 48 h; note: potency is the fitted concentration of half-maximal effect; nearly all actives have a fitted effect of over 55% in size
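Cell growth measured by CellTiter-Glo luminescence after a minimum 48 h, 37 C compound exposure with 20 nM CPT in Tdp1-knockout DT40 cells stably expressing hTDP1, seeded 400/well; qHTS titration format.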
IL1B secr inh = inhibitors of inflammasome signaling (IL-1 beta secretion). 360,000 tested, 4.7% active. AID 743279. activity change, % at 57.5 µM. THP-1 LPS/ATP IL-1B secretion, AlphaLISA, 16 h; active compounds read low; in the data active = activity change below about -50%; inconclusive = mostly about -30% to -49%
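Secreted IL-1B measured by AlphaLISA bead assay after 16 h compound exposure of THP-1 cells; compounds (final up to 57.5 uM) added 1 h before LPS (250 ng/mL) and ATP (1.25 mM) stimulation; lower signal means less secretion.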
HT1080-NT tox = kills 2HG-producing HT-1080-NT fibrosarcoma cells. 360,000 tested, 1.6% active. Potency, µM (top dose mostly 46.1 µM), for the others: at the highest dose activity, negative = less viability, most hits filed as cytotoxic. HT-1080-NT fibrosarcoma viability, CellTiter-Glo ATP luminescence, 48 h;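 note: NT is the 2HG producing partner of a matched IDH1 knockdown line; potency is the fitted concentration of half-maximal effect; 0% = DMSO-treated cells and -100% = media-only wells without cells; nearly all actives have a fitted effect of over 55% in size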
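HT-1080-NT; 750 cells/well; 5% FBS RPMI; 48 h compound, 37 degrees C; CellTiter-Glo luminescence; curve fitting and curve-class assignment.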
HT1080 IDH1KD tx = HT-1080 IDH1 knockdown cell toxicity (counter line); Potency, µM (top dose mostly 46.1 µM), inactives show at the highest dose activity, negative = toxicity, most hits filed as cytotoxic; 360,000 tested, 2% active; HT-1080 IDH1 knockdown viability, ATP luminescence, 48 h;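 note: potency is the fitted concentration of half-maximal effect; 0% = DMSO wells and -100% = cell-free medium wells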
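CellTiter-Glo luminescence after 48 h compound exposure at 37 degrees C of IDH1-knockdown HT-1080 cells in 5% FBS RPMI. %Activity scaled between DMSO wells and cell-free media wells, with curves fitted and assigned curve classes.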
DT40 TDP1 no CPT = qHTS for Inhibitors of human tyrosyl-DNA phosphodiesterase 1 (TDP1): qHTS in cells in absence of CPT; Potency, µM (titrated, usually from 46.2 µM), without a hit: top-dose activity change, negative = growth inhibition, hits mostly inhibitors; DT40 Tdp1-/- hTDP1 cells, no CPT, ATP luminescence, 48 h; 420,000 tested, 15% active; AID 686978, 2013; note: potency is the fitted concentration of half-maximal effect; nearly all actives have a fitted effect of over 55% in size
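No-CPT arm: Tdp1-/-;hTDP1 DT40 cells (400/well) plus compounds, incubated ≥48 hr at 37 °C. Readout CellTiter-Glo luminescence.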
Numbers without * were called inactive; ? = inconclusive; . = no result shown; [ ] = remark or other dose. Unless noted, calls come from the whole dose curve; as a rule, active = well fitted curve in the direction sought with a large enough effect; inconclusive = small, poorly fitted or top-dose-only effect, or another doubt; inactive = no such curve, though single readings can be large; an effect the other way counts as inactive or inconclusive. Unless noted, % is set by controls: 0 for no effect and ±100 for the full control effect.

SMILES	DT40 TDP1 CPT	IL1B secr inh	HT1080-NT tox	HT1080 IDH1KD tx	DT40 TDP1 no CPT
Cc1ccc(C(=O)Nc2ccc(C(=O)O)cc2NC(=O)c2ccc(C)cc2)cc1	0%	12	11%	9%	-13%
CCC(C)NS(=O)(=O)c1ccc(S(=O)(=O)N(CCc2ccc(OC)c(OC)c2)Cc2cccs2)cc1 (centres undefined)	10µM*	-15	-5%	-13%	7.3µM*
CCN(CC(=O)Nc1ccccc1OC)C(=O)CCOc1ccc(C(C)(C)C)cc1	?	1	-2%	-10%	?
CCOC(=O)c1cc(-c2ccc(OC)c(S(=O)(=O)N3CCN(c4ccccc4)CC3)c2)on1	16µM*	.	.	.	21µM*
Cc1c(=O)n(OCc2cccc(F)c2)c2ccccc2[n+]1[O-]	-6%	0	2%	-8%	?
COc1cc(S(=O)(=O)N2CCN(c3ccccn3)CC2)ccc1Br	-13%	-3	-9%	-21%	-21%
COc1ccc(C(=O)c2cc(OC)c(OC)c(OC)c2)cc1OC	4.6µM*	43	?	12µM*	2.6µM*
O=C(Nc1ccccc1F)Nc1ccccc1Br	-25%	0	-1%	-6%	?
Cc1cccc(C)c1NC(=O)CN1CCC(Cc2ccccc2)CC1	21µM*	18	9%	-16%	13µM*
COc1cccc(CNC(=O)c2cnc(N3CCCCC3)c3ccccc23)c1	15µM*	.	.	.	?
CC(C)NC(=O)c1ccc(N(Cc2ccccc2)S(C)(=O)=O)cc1	1%	-1	4%	-1%	1%
CCCNC(=O)C1(C)CCN1C(=O)c1ccc(C(C)(C)C)cc1 (centres undefined)	?	23	-24%	-15%	15µM*
CC(=O)Nc1cc(-c2cccc(N)c2)cn2c(-c3ccccc3)cnc12	18µM*	-4	-14%	-24%	?
COc1ccc(-c2csc(N(CC3CCCO3)C(=O)c3ccco3)n2)cc1 (centres undefined)	21µM*	-15	-14%	-26%	21µM*
COc1cccc(NC(=O)Nc2nnc(Cc3ccccc3)s2)c1	?	31	-21%	-20%	?
O=C(COc1ccccc1F)Nc1nnc(C2CCCC2)s1	12%	-13	8%	0%	-12%
COC1OC2COC(c3ccccc3)OC2C(O)C1N (centres undefined)	4%	-16	22%	18%	-8%
Cc1ccc2c(c1)CN(CCNC(=O)c1c(-c3ccccc3)noc1C)CC(C)O2 (centres undefined)	5%[9.04 µM]	.	.	.	-11%
CCc1cccc(NC(=O)CSc2nc3ccccc3nc2N2CCCCC2)c1	12µM*	.	.	.	16µM*
COc1ccc(NC(=O)CC2C(=O)N(c3ccc(C)cc3)C(=O)N2CCc2ccccc2)cc1 (centres undefined)	15µM*	.	.	.	15µM*
COc1ccc(C(=O)NCCn2cc(SCc3cccc(F)c3)c3ccccc32)cc1OC	9.2µM*	.	.	.	4.6µM*
COc1cc2nc(Cl)nc(N3CCCCC3)c2cc1OC	-15%	-61*	0%	2%	26µM*
